Laboratory results taken from PubChem BioAssay AID1006 (Sanford-Burnham Center for Chemical Genomics, 2008).
Among all 200,000 compounds or so, about 3,000 (1.5%) were called active.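 Rule for the calls: active = inhibition above about 50% when tested at 10 µM (limit read from the data); inactive = the rest.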 This excerpt belongs to a sample that is enriched for actives.

biological target: Luciferin 4-monooxygenase (Photinus pyralis) (UniProt P08659); assay: firefly luciferase enzyme inhibitors, primary screen, artefact control for luciferase-based inhibitor screens, biochemical, luminescence, ATPLite (AID 1006); details: 10 min, at 10 µM, active compounds read high
Sequence (P08659 whole entry, looked up): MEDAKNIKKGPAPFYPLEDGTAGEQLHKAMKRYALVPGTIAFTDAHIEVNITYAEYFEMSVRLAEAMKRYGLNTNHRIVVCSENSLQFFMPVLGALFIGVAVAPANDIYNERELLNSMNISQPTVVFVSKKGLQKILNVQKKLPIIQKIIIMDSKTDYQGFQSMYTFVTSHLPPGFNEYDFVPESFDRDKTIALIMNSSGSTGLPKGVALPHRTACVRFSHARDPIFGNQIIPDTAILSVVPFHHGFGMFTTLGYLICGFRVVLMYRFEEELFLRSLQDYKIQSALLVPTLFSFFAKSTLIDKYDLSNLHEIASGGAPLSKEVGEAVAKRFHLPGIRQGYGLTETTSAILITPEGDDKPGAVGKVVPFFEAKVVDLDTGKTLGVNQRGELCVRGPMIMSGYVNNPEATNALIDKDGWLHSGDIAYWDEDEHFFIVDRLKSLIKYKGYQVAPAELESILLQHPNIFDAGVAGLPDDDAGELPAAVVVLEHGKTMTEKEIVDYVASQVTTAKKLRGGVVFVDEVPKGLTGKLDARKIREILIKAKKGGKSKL

SMILES | inhibition
Cc1ccc(N2CCN(C3=NC(=O)/C(=C\c4cccs4)S3)CC2)cc1 | -3.4% (inactive)
Cc1ccc(-c2csc(SCC(=O)Nc3cc(C)on3)n2)cc1 | -4.8% (inactive)
COc1ccc(/C=N/NC(=O)c2ccncc2)cc1CN1CCCc2ccccc21 | -8.3% (inactive)
Cc1c(NC(=O)CCC2CCCCC2)cc(C(=O)N2CCOCC2)cc1[N+](=O)[O-] | -6.5% (inactive)
CCN(CC)CCNC(=O)c1ccc(NC(=O)c2c(F)cccc2Cl)cc1 | -2% (inactive)
O=C(Oc1ccc([N+](=O)[O-])cc1)c1ccc(Cl)c(S(=O)(=O)N2CCCCC2)c1 | -5.6% (inactive)
Cc1noc(C)c1/C=N/Nc1ccc2ccccc2n1 | 13.4% (inactive)
O=C(NNc1ncnc2c1cnn2-c1ccccc1)c1ccco1 | 6% (inactive)
CCN1C(=O)/C(=C2\SC(N3CCCCC3)=NC2=O)c2ccccc21 | 50.9% (active)
Fc1ccccc1Cc1ccc(Cl)nn1 | -5.5% (inactive)
C=CCN(CC=C)C(=O)CN1C(=O)c2ccccc2C1=O | -5% (inactive)
Cc1ccccc1N1C(=O)C(Oc2ccc(Cl)cc2)C1CNCC1CCCO1 (centres undefined) | -3.1% (inactive)
O=C(Cc1ccc(Cl)cc1)NCc1nc(-c2ccccc2)no1 | -3.2% (inactive)
CN(C(=O)c1ccccn1)c1nnc(-c2ccccn2)s1 | 55.5% (active)
OCCNCCOc1ccc(Cl)c(Cl)c1 | 0.7% (inactive)
CCc1ccc(N2CC(O)=C(c3nc4ccccc4c(=O)[nH]3)C2=N)cc1 | 1.7% (inactive)
O=C(COC(=O)C12CC3CC(CC(O)(C3)C1)C2)NC12CC3CC(CC(C3)C1)C2 | -8.6% (inactive)
CCN(CCCNC(=O)CCn1c(=O)[nH]c2ccsc2c1=O)c1ccccc1 | -2.6% (inactive)
CC(=O)c1c(-c2ccccc2)c2ccccc2[nH]c1=O | -6.4% (inactive)
O=c1c2c(nc3cc(-c4cccc(Cl)c4)[nH]n13)CCCC2 | 74.9% (active)
Cc1ccccc1-n1c(C)cc(/C=C2\NC(=O)NC2=O)c1C | 83.9% (active)
Cc1ccc(CN2CCN(Cc3cn(C)nc3-c3ccccc3)CC2CCO)o1 (centres undefined) | -4.5% (inactive)
Cc1ccc(OCCCC(=O)NC(C)c2ccccc2)c(C)c1 (centres undefined) | -1% (inactive)
Cc1cccc(-n2ncc3c(N4CCc5ccccc54)ncnc32)c1 | 17.1% (inactive)
N/C(=N\OC(=O)c1ccc2c(c1)OCO2)c1ccc(Br)cc1 | 60.6% (active)

SMILES | inhibition
Cc1nn(Cc2ccc(Cl)cc2)c(Cl)c1/C=N/NC(=O)c1cccnc1 | -5.5% (inactive)
N/C(=N\OC(=O)c1cc(-c2ccccc2)nc2ccccc12)c1ccncc1 | 1.6% (inactive)
COc1ccccc1CN(C)C(=O)C1(c2ccc(Cl)cc2)CC1 | -4.2% (inactive)
CCOC(=O)c1sc(NC(=O)CSc2n[nH]c(CC)n2)nc1C | -4.3% (inactive)
Cc1cc(NC(C)C)n2c(nc3ccccc32)c1C#N | -2% (inactive)
CC(C)n1c(-c2ccncc2)n[nH]c1=S | -5.7% (inactive)
CN(C)c1ccc(C(CNC(=O)c2ccc(F)cc2)c2c[nH]c3ccccc23)cc1 (centres undefined) | -0.6% (inactive)
Cc1cc(C(=O)COC(=O)CCCN2C(=O)c3ccccc3C2=O)c(C)n1C | 8.4% (inactive)
Cc1ccc(SCCC(=O)NC(C(C)C)C(C)C)cc1 | -8.1% (inactive)
COc1ccc(-c2nc3cc([N+](=O)[O-])ccc3o2)cc1OC | 2.5% (inactive)
c1cc(-c2nn[nH]n2)ccc1CN1CCCCC1 | -3.9% (inactive)
O=C1OC(c2ccc(Cl)cc2)=N/C1=C\c1cccnc1 | -3.3% (inactive)
CCCC(=O)N=c1sc2cccc(F)c2n1C | 7% (inactive)
CC1(C)C2CC=C(/C=N/NC(=O)C3CC3)C1C2 (centres undefined) | -0.4% (inactive)
O=c1oc2ccccc2cc1-c1cn(-c2ccccc2)c(=S)[nH]1 | 90.1% (active)
COC(=O)c1nc2ccccc2s1 | -1.8% (inactive)
CCOC(=O)c1sc(-c2cccc([N+](=O)[O-])c2)cc1N | -3.5% (inactive)
CCCN(CC(=O)Nc1ccc(OC)c(OC)c1)CC(=O)Nc1ccc(F)c(F)c1F | 8.5% (inactive)
CC(CC(=O)C1C(C)C=CCC1(C)C)NNC(N)=O (centres undefined) | -6.1% (inactive)
COc1cc(/C=N/Nc2nn3cnnc3c3ccccc23)cc(OC)c1OC | 84.1% (active)
N/C(=N\OC(=O)N1c2ccccc2Sc2ccccc21)c1ccc(Br)cc1 | -3.4% (inactive)
Cc1cc(C)c2nc(NC(=O)c3ccc4c(c3)OCO4)sc2c1 | -1.6% (inactive)
CCc1nnc(NC(=O)c2cccs2)s1 | 6.9% (inactive)
COc1nc(-c2ccc(Cl)cc2)ccc1-c1noc(-c2cccs2)n1 | -3.8% (inactive)
CC(C)c1ccc(-c2nn[nH]n2)cc1 | 56.6% (active)

SMILES | inhibition
CCOC(=O)c1nn(-c2ccccc2F)c2nc(Nc3ccccc3)cc(=O)n12 | -2.4% (inactive)
Cc1cccc(C(=O)N2CCCN(C(=O)c3cccc(C)c3)CC2)c1 | -3% (inactive)
COc1ccc(-c2csc(Cc3nc(O)cs3)n2)cc1 | 4.6% (inactive)
CCOc1ncccc1C(=O)N(CC)CC(=O)Nc1ccc(NC(C)=O)cc1 | -8.7% (inactive)
Cc1ccc(CN2C(=O)N/C(=C/c3cc(C)n(-c4ccccn4)c3C)C2=O)cc1 | 1.2% (inactive)
COc1ccc(/C=N/Nc2nc3ccccc3o2)cc1OC | 11.5% (inactive)
O=C(CN1CCc2ccccc21)NC(c1ccccc1)c1ccccc1 | -10.6% (inactive)
CCC(C)N(C)C1CCN(C(=S)Nc2ccc(OC)cc2)CC1 (centres undefined) | -0.3% (inactive)
Cc1ccc(NC(=O)CNCc2ccccn2)cc1S(=O)(=O)N(C)C | -1.9% (inactive)
COC(=O)c1cccnc1NC(=S)NC(C)C | 9.9% (inactive)
O=c1cc(CSc2ccc(Cl)cc2)nc(N2CCOCC2)[nH]1 | -3.7% (inactive)
Cc1ccc(Cc2nc(-c3cccc(C)c3)no2)cc1 | 2.3% (inactive)
CCOC(=O)c1sc(NC(=O)CSc2nc(O)c(Cc3ccccc3)c(=O)[nH]2)nc1C | 72.8% (active)
CC(=O)Nc1ccc(-c2cn3cccnc3n2)cc1 | 6.6% (inactive)
COc1cccc(C(=O)Nc2cccnc2)c1OC | -1.1% (inactive)
COc1ccc(/C=C/C(=O)Nc2ccc(C34CC5CC(CC(O)(C5)C3)C4)cc2)cc1OC | 57.2% (active)
CC(=O)Nc1ccc(/C=N/NC(=O)c2cccs2)cc1 | 42.4% (inactive)
O=[N+]([O-])c1cc(Br)c(O)c(/C=N/Nc2nc3ccccc3s2)c1 | 1.1% (inactive)
CC(C)N1C(=O)N(c2ccccc2)C(C)(O)CC1(C)C (centres undefined) | -5.4% (inactive)
COc1ccc(NC(=O)CN2C(=O)CSC2=O)cc1 | 1.6% (inactive)
CCCCSc1nnc(-c2ccc(C)cc2)o1 | 50.5% (active)
CCNC(=O)CCc1nc(-c2ccc(C(C)(C)C)cc2)no1 | 52.3% (active)
CCOC(=O)C1=C(CC)Nc2ccccc2N=C1N | -6.8% (inactive)
CN1CCN(c2ccc(NC(=O)c3ccc4c(c3)OCCO4)cc2Cl)CC1 | 51.8% (active)
Cc1cc(NC(=O)CSc2nc3ccccc3n2CC(C)C)no1 | -5.3% (inactive)

SMILES | inhibition
O=C(c1cn2ccccc2n1)N1CCc2c([nH]c3ccccc23)C1c1ccccn1 (centres undefined) | 1% (inactive)
CNC(=O)NC(=O)C(OC(=O)c1cccc(S(=O)(=O)N2CCCCC2)c1)c1ccccc1 (centres undefined) | -3.2% (inactive)
CCC(C)(C)c1ccc(OCC(=O)N(C)C)c(C(C)(C)CC)c1 | -6.6% (inactive)
CSc1ccc(/C=N/N2CCN(Cc3ccccc3Cl)CC2)cc1 | -7.8% (inactive)
c1ccc(-n2ncc3c(N4CCCC4)ncnc32)cc1 | 73.9% (active)
Cc1ccc(N(C(=O)c2sc(C)nc2C)C(C(=O)NC(C)(C)C)c2ccncc2)cc1 (centres undefined) | -4.2% (inactive)
COc1ccc(C2=NOC3(CC(=O)N(c4ccc(C)cc4)C3=O)C2)cc1 (centres undefined) | -1.7% (inactive)
Cc1cc(C(=O)N/N=C/c2ccc(N3CCOCC3)cc2)c(C)o1 | 50.7% (active)
CCOc1ccc(-c2ccc(SCC(=O)N3CCOCC3)nn2)cc1 | 84.4% (active)
CCOC(=O)CN1CCC(c2ccccc2)CC1 | -0.7% (inactive)
Cc1ccc(N(C(=O)c2ccc(CN3CCOCC3)o2)C(C(=O)NCCC(C)C)c2cccs2)c(C)c1 (centres undefined) | -4.1% (inactive)
CN1c2ccccc2-c2nc3ccccc3n2C1c1ccco1 (centres undefined) | 1.3% (inactive)
CCCN(CCC)CCCNC(=O)CNC(=O)c1nn(-c2ccc(OC)cc2)c(=O)c2ccccc12 | -0.3% (inactive)
Cc1cc(/C=N/NC(=O)c2cccnc2)c(C)n1CC(C)C | 63.5% (active)
Cc1ccsc1C(=O)OCC(=O)c1cc(C)n(CC2CCCO2)c1C (centres undefined) | 90.3% (active)
O=C(O)CC/C(=N\NC(=O)c1ccc(F)cc1)c1ccc(Br)cc1 | -2.4% (inactive)
CCOc1ccc2nc(SC(CC)C(=O)Nc3cc(C)on3)sc2c1 (centres undefined) | -3.8% (inactive)
Cc1ccc(Oc2ccc3c(c2)C(=O)N(c2cccc4cccnc24)C3=O)cc1 | -5.2% (inactive)
Cc1ccc(CNC(=O)CC2Sc3ccccc3NC2=O)cc1 (centres undefined) | -6.5% (inactive)
CC(C)(c1ccccc1)c1ccc(OCCN)cc1 | -11.4% (inactive)
CCCOC(=O)C1=C(C)NC2=C(C(=O)C(C(=O)OC)C(C)C2)C1c1ccc(N(C)C)cc1 (centres undefined) | 0.8% (inactive)
O=C(OC1CCOC1=O)c1ccc(-c2nc3ccccc3s2)s1 (centres undefined) | 91.4% (active)
NC(=NC(=O)c1ccccc1)N1CCOCC1 | 0.1% (inactive)
Cc1ccn(-c2cccc(-n3ccc(C)n3)n2)n1 | 61.1% (active)
